Screens from PubChem.
Hits are enriched below; roughly 1.1% of the tested compounds scored in any of these assays.
OPRM1-OPRD1 inv: inverse agonists of MOR-DOR heterodimerization, primary screen, cell-based, luminescence; Mu-type opioid receptor (Homo sapiens) + Delta-type opioid receptor (Homo sapiens), …; cell-based MOR-DOR heterodimer luminescence, inverse agonism; inhibition, % at 9.3 µM; 0.21% of 340,000 active; in the data active = inhibition above about 22%, passing the limit was not always enough
HTR5A inv ag: HTR5A inverse agonists in luminescence cell assay, primary screen, counter-screen for OPRM1-OPRD1 heterodimer inverse agonist project, full-deck HTS; 5-hydroxytryptamine receptor 5A (Homo sapiens), P47898; HTR5A cell line, inverse agonism; inhibition, % at 9.3 µM; 0.083% of 340,000 active; AID 504634, 2011; in the data active = inhibition mostly above about 23%, no sharp cut-off; inactive = mostly below about 18%
Target sequence (P47898 whole entry, looked up): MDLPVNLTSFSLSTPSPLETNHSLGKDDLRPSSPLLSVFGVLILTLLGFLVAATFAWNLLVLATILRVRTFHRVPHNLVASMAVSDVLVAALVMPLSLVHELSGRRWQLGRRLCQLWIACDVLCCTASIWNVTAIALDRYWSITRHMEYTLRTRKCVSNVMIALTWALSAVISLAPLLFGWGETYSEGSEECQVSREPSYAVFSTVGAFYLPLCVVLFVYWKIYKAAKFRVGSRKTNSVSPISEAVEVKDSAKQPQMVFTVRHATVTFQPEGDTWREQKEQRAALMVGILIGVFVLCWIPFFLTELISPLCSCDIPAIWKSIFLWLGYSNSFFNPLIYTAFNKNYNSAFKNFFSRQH
HTR5A ag: HTR5A agonists in luminescence cell assay, primary screen, counter-screen for OPRM1-OPRD1 heterodimer agonist project, full-deck HTS; 5-hydroxytryptamine receptor 5A (Homo sapiens), P47898; cell-based; activation, % at 9.3 µM; 0.61% of 340,000 active; in the data active = activation mostly above about 9.5%, no sharp cut-off; inactive = mostly below about 7.6%
MOR-DOR ag: agonists of OPRM1-OPRD1 heterodimerization, primary screen, cell-based, luminescence | activation, % at 9.3 µM | Mu-type opioid receptor (Homo sapiens) + Delta-type opioid receptor (Homo sapiens), … | cells | AID 504326, 2011 | 0.3% of 340,000 active
MOR-DOR ag conf: agonists of MOR-DOR heterodimerization, confirmation, cell-based, luminescence; shares compounds with MOR-DOR ag; cells, luminescence complementation; activation, % at 9.3 µM; 45% of 830 active; AID 504904, 2011
HTR5A ag counter: HTR5A agonists in cells, counter-screen for OPRM1-OPRD1 heterodimer agonist project, cell-based, luminescence; HTR5A agonist counterscreen; 8% of 830 active; activation, % at 9.3 µM; shares compounds with MOR-DOR ag; in the data active = activation above about 17%
Each line names hits and unclear results; the compound was inactive in the other large screens (follow-up assays come after a bar, where shown); ! = repeats disagree. Cut-off read from the data, not from the text of the source, unless noted: active = activation above about 18%; inactive = the rest.

O=C(OCC(=O)N1CCc2ccccc2C1)c1c(F)cccc1Cl	none
O=C(Cc1ccc(F)cc1)N[C@@H]1c2ccccc2CC[C@H]1OCc1ccccc1	none
COc1cccc(C(=O)Nc2ccc3c(c2)C(=O)c2ccccc2C3=O)c1	MOR-DOR ag 38 | MOR-DOR ag conf 53 | HTR5A ag counter inactive
CN1CCN(Cc2nc3ccccc3c(=O)n2Cc2nc(-c3ccc4ccccc4c3)cs2)CC1	HTR5A ag 9.0, MOR-DOR ag 20! | MOR-DOR ag conf 49 | HTR5A ag counter inactive
COC(=O)c1ccc(NC(=O)CSc2nccn2CCc2ccccc2)cc1	none
N#C/C(=C(/O)C(Cl)(Cl)Cl)c1nc2ccccc2[nH]1	MOR-DOR ag 21 | MOR-DOR ag conf inactive | HTR5A ag counter inactive
NC1=NC2(CCN(Cc3ccccc3)CC2)n2c(nc3ccccc32)N1	MOR-DOR ag 50 | MOR-DOR ag conf 28 | HTR5A ag counter inactive
O=C(Nc1nnc(-c2cccs2)s1)c1cccc(F)c1	none
O=C(O)c1ccc(NC(=S)NC(=O)c2ccc(-c3ccc(Br)cc3)o2)cc1	none
COc1ccc(/C=N/Nc2cc(C)nc3ccc(Br)cc23)cc1	MOR-DOR ag 21 | MOR-DOR ag conf inactive | HTR5A ag counter inactive
COc1cccc(CN2CCCC(C(=O)c3ccc4c(c3)OCO4)C2)c1OC (stereo not given)	none
COc1ccc(C(CNC(=O)c2cc(SC)ccc2Cl)N(C)C)cc1 (stereo not given)	MOR-DOR ag 104 | MOR-DOR ag conf inactive | HTR5A ag counter inactive
CCN(Cc1nc2ccccc2c(=O)[nH]1)C(=O)c1cc2c(s1)CCCCC2	none
CCCn1c(NCc2ccco2)nc2c1c(=O)n(C)c(=O)n2C	none
COc1ccccc1NC(=S)N(Cc1cccs1)C1CCCC1	none
COc1ccc(CCNC(=O)/C=C\c2ccccc2)cc1OC	none
O=C(c1sc2ccccc2c1Cl)N(Cc1ccccc1)C1CCS(=O)(=O)C1 (stereo not given)	MOR-DOR ag 29 | MOR-DOR ag conf 27 | HTR5A ag counter inactive
COc1ccc(/C=N/NC(=O)COc2ccc(Cl)cc2Cl)cc1Cn1nc(C)cc1C	MOR-DOR ag 28 | MOR-DOR ag conf inactive | HTR5A ag counter inactive
Cc1ccc(-c2nn(-c3cccc(F)c3)cc2CNCc2cccnc2)o1	MOR-DOR ag 26 | MOR-DOR ag conf inactive | HTR5A ag counter inactive
COc1ccc(/C=C/C(=O)NC(=S)NCCc2ccc(OC)c(OC)c2)cc1	MOR-DOR ag 30 | MOR-DOR ag conf 55 | HTR5A ag counter inactive
CN1CCN(c2ccc(NC(=O)c3ccc(-c4ccc(Br)cc4)o3)cc2)CC1	HTR5A ag 17, MOR-DOR ag 345 | MOR-DOR ag conf 36 | HTR5A ag counter inactive
Cc1ccc(N2CCN(/N=C/c3sccc3C)CC2)cc1	none
CCCNC(=O)CC(NS(=O)(=O)c1ccc(OC)cc1)c1ccco1 (stereo not given)	none
OC(CNCC(c1ccc(Cl)cc1Cl)c1c[nH]c2ccccc12)c1ccccc1 (stereo not given)	HTR5A ag 15, MOR-DOR ag 55 | MOR-DOR ag conf inactive | HTR5A ag counter inactive
Cc1ccc(C(=O)Nc2ccc3c(c2)C(=O)N(C)C3=O)c(C)c1	none
O=[N+]([O-])c1ccc(COc2cccc(CN3CCCCC3)c2)cc1	none
O=C(c1sc2ccccc2c1Cl)N(Cc1ccco1)C1CCS(=O)(=O)C1 (stereo not given)	MOR-DOR ag 53 | MOR-DOR ag conf 54 | HTR5A ag counter inactive
CCOC(=O)c1ccc(N=Cc2cnc(N)nc2N)cc1	none
CCOC(=O)c1sc(-c2ccc(Cl)cc2Cl)nc1O	none
N/C(=N\OC(=O)c1cccs1)c1cccnc1	none
COc1ccc(NC(=O)c2cc3ccccc3o2)cc1S(=O)(=O)N1CCCCC1	MOR-DOR ag 21 | MOR-DOR ag conf inactive | HTR5A ag counter inactive
COC(=O)c1[nH]c2ccc(F)cc2c1NC(=O)Nc1ccc(OC)cc1	MOR-DOR ag 23 | MOR-DOR ag conf inactive | HTR5A ag counter inactive
NC(=O)c1ccc(NC(=O)COC(=O)C2CC(=O)N(Cc3ccccc3)C2)cc1 (stereo not given)	none
COc1ccc(C(CNC(=O)c2cncc(Br)c2)N(C)C)cc1 (stereo not given)	MOR-DOR ag 274 | MOR-DOR ag conf 232 | HTR5A ag counter inactive
Cc1ccc(OCCC(=O)OCC(=O)Nc2ccc3c(c2)OCCO3)cc1	none
CCCOc1ccc(C(=O)Nc2ccc(N3CCN(C(=O)c4ccco4)CC3)cc2)cc1	MOR-DOR ag 23 | MOR-DOR ag conf inactive | HTR5A ag counter inactive
Cc1ccc(COn2c(-c3ccc(Cl)cc3Cl)nc3ncccc32)cc1	MOR-DOR ag 77 | MOR-DOR ag conf inactive | HTR5A ag counter 35
Cc1cc(NC(=O)CSCC(=O)N2CCN(c3cccc(C(F)(F)F)c3)CC2)no1	none
Cc1ncoc1C(=O)NC1CCCc2c1cnn2-c1ccc(C(C)(C)C)cc1 (stereo not given)	none
COc1ccc(CC(=O)NCC(c2ccc(OC)cc2)N(C)C)cc1 (stereo not given)	MOR-DOR ag 31 | MOR-DOR ag conf inactive | HTR5A ag counter inactive
O=C1OCCN1c1c(-c2ccccc2)c(-c2cccs2)nc2c(-c3ccccc3)cccc12	none
Cc1ccc(-c2nn(-c3cccc(F)c3)cc2CN2CCN(c3ccccn3)CC2)o1	MOR-DOR ag 37 | MOR-DOR ag conf inactive | HTR5A ag counter inactive
COc1cccc(NC(=O)COC(=O)COc2cccc3c2OC(C)(C)C3)c1	none
O=C(c1sc2ccccc2c1Cl)N(Cc1ccccc1Cl)C1CCS(=O)(=O)C1 (stereo not given)	MOR-DOR ag 52 | MOR-DOR ag conf 18 | HTR5A ag counter inactive
COc1ccc(C(CNC(=O)Cc2cccs2)N(C)C)cc1 (stereo not given)	MOR-DOR ag 85 | MOR-DOR ag conf inactive | HTR5A ag counter inactive
COCCN(C(=S)Nc1ccc(Cl)cc1OC)C1CCN(C(C)=O)CC1	none
Cc1noc(C)c1COc1ccc(C(=O)OCC(=O)N2CC3(C)CC2CC(C)(C)C3)cc1 (stereo not given)	none
OCC1(CCc2ccccc2)CCN(Cc2cccn2-c2cccnc2)CC1	MOR-DOR ag 144 | MOR-DOR ag conf 384 | HTR5A ag counter inactive
O=C(NC1CCN(Cc2ccc(Cl)cc2Cl)CC1)c1ccccc1	MOR-DOR ag 18 | MOR-DOR ag conf 26 | HTR5A ag counter inactive
CC(c1ccccc1)C1CC(=O)N(c2ccc([N+](=O)[O-])cc2)C1=O (stereo not given)	none
